# Values quoted from earlier work in PubChem BioAssay AID977611.
# Out of some 3,900 compounds screened, about 3,900 (100%) were called active. No cut-off is given here; in the data, nearly all actives have Kd up to about 4200 µM. The set was probably picked from earlier hits. The list shows a part of the results. Starred links: 1 amine or outer side, 2 acyl side, 3 side chain; linkers in the order of their positions; H or OH if unused. Where a SMILES comes first, the peptide text is derived from it. Non-standard residues stand in square brackets, D forms with d. Square brackets hold non-standard residues; d marks the D form. Residues, ends and D or L forms follow the SMILES beside them. Peptide text beside a SMILES is read from it. [ ]: non-standard residue; d: D form. X1 = CNC(NC)NCCC[C@H](N[*:1])C(=O)[*:2]; Thr(P(OH)3+) = C[C@@H](O[P+](O)(O)O)[C@H](N)C(=O)O; Orn(CH(NH2)2) = NC(N)NCCC[C@H](N)C(=O)O; Lys(Me2) = CN(C)CCCC[C@H](N)C(=O)O; Lys(Me) = CNCCCC[C@H](N)C(=O)O; Abu = CC[C@H](N)C(=O)O
# Assay: PubChem AID 977611
# Details: PDB protein-ligand complexes, literature Kd
compound,measurement,setting,value
NCCCCCC(=O)N[C@H]1Cc2ccccc2[C@@H]1Cc1ccc2c(c1C(=O)O)OCO2,Kd,"protein: INTEGRASE, PDB entry 4cgi",752 µM (active)
same,Kd,"protein: INTEGRASE, PDB entry 4cgj",1460 µM (active)
O[P+](O)(O)O[P+](O)(O)O[P+](O)(O)O,Kd,"protein: DNA primase small subunit, PDB entry 4lil",12.5 µM (active)
same,Kd,"protein: Thiamine-triphosphatase, PDB entry 3tvl",100 µM (active)
C[C@@H](O)[C@H](NC(=O)[C@@H]1CCCN1C(=O)[C@H](CO[P+](O)(O)O)NC(=O)[C@@H](N)Cc1ccc(O)cc1)C(=O)N[C@@H](CO)C(=O)N1CCC[C@H]1C(=O)N[C@@H](CO)C(=O)N[C@@H](Cc1ccc(O)cc1)C(=O)N[C@@H](CO[P+](O)(O)O)C(=O)N1CCC[C@H]1C=O,Kd,"protein: CTD INTERACTING DOMAIN of RNA processing factor SCAF8, PDB entry 3d9l",68 µM (active)
C[C@@H](O)[C@H](NC(=O)[C@@H]1CCCN1C(=O)[C@H](CO[P+](O)(O)O)NC(=O)[C@@H](N)Cc1ccc(O)cc1)C(=O)N[C@@H](CO[P+](O)(O)O)C(=O)N1CCC[C@H]1C(=O)N[C@@H](CO)C(=O)N[C@@H](Cc1ccc(O)cc1)C(=O)N[C@H](C=O)CO[P+](O)(O)O,Kd,"protein: CTD INTERACTING DOMAIN of RNA processing factor SCAF8, PDB entry 3d9k",19 µM (active)
CNc1nc(C)c(-c2nc(Nc3cccc(C(=O)N4CCOCC4)c3)ncc2C#N)s1,Kd,"protein: CYCLIN-DEPENDENT KINASE 2, PDB entry 4bcq",0.147 µM (active)
C[C@H](N)C(=O)N[C@@H](CCCNC(N)N)C(=O)N[C@H](C(=O)N[C@@H](CCCCN)C(=O)N[C@@H](CCC(N)=O)C(=O)N[C@H](C(=O)N[C@@H](C)C(=O)N[C@@H](CCCNC(N)N)C(=O)N[C@@H](CCCCN)C(=O)O)[C@@H](C)O)[C@@H](C)O,Kd,"protein: Histone-lysine N-methyltransferase NSD3, PDB entry 4gnf",450 µM (active)
C[C@H](N)C(=O)N[C@@H](CCCNC(N)N)C(=O)N[C@H](C(=O)N[C@@H](CCCCN)C(=O)N[C@@H](CCC(N)=O)C(=O)N[C@H](C(=O)O)[C@@H](C)O)[C@@H](C)O (H-A[Orn(CH(NH2)2)]TKQT-OH),Kd,"protein: Histone-lysine N-methyltransferase NSD3, PDB entry 4gne",3400 µM (active)
C[C@H](N)C(=O)N[C@@H](CCCNC(N)N)C(=O)N[C@H](C(=O)N[C@@H](CCCCN)C(=O)N[C@@H](CCC(N)=O)C(=O)N[C@H](C(=O)N[C@@H](C)C(=O)N[C@@H](CCCNC(N)N)C(=O)N[C@@H](CCCCN)C(=O)N[C@@H](CO)C(=O)O)[C@@H](C)O)[C@@H](C)O,Kd,"protein: BHC80 PHD domain, PDB entry 2puy",30 µM (active)
C[C@H](N)C(=O)N[C@@H](CCCNC(N)N)C(=O)N[C@H](C(=O)N[C@@H](CCCCN(C)C)C(=O)N[C@@H](CCC(N)=O)C(=O)N[C@H](C(=O)O)[C@@H](C)O)[C@@H](C)O (H-A[Orn(CH(NH2)2)]T[Lys(Me2)]QT-OH),Kd,"protein: WD-repeat protein 5(WDR523), PDB entry 2o9k",77 µM (active)
same,Kd,"protein: bromodomain PHD finger transcription factor, PDB entry 2fsa",5 µM (active)
CNCCCC[C@H](NC(=O)[C@@H](NC(=O)[C@H](CCCNC(N)N)NC(=O)[C@H](C)N)[C@@H](C)O)C(=O)N[C@@H](CCC(N)=O)C(=O)N[C@H](C(=O)O)[C@@H](C)O (H-A[Orn(CH(NH2)2)]T[Lys(Me)]QT-OH),Kd,"protein: human Chromodomain-helicase-DNA-binding protein 1(CHD1), PDB entry 2b2v",17 µM (active)
C[C@H](N)C(=O)N[C@@H](CCCNC(N)N(C)C)C(=O)N[C@H](C(=O)N[C@@H](CCCCN(C)C)C(=O)N[C@@H](CCC(N)=O)C(=O)N[C@H](C(=O)N[C@@H](C)C(=O)O)[C@@H](C)O)[C@@H](C)O (some centres not stated) (H-A[X1]T[Lys(Me2)]QTA-OH),Kd,"protein: hPHD-HD1 complex, PDB entry 2vpg",2.1 µM (active)
C[C@H](N)C(=O)N[C@@H](CCCNC(N)N)C(=O)N[C@H](C(=O)N[C@@H](CCCCN)C(=O)N[C@@H](CCC(N)=O)C(=O)O)[C@@H](C)O[P+](O)(O)O,Kd,"protein: human Survivin, PDB entry 3uig",4.8 µM (active)
C[C@H](N)C(=O)N[C@@H](CCCNC(N)N)C(=O)N[C@H](C(=O)N[C@@H](CCCCN)C(=O)N[C@@H](CCC(N)=O)C(N)=O)[C@@H](C)O,Kd,"protein: WD-repeat protein 5(WDR5), PDB entry 2co0",3.3 µM (active)
CNC(NC)NCCC[C@H](NC(=O)[C@H](C)N)C(=O)N[C@H](C(=O)N[C@@H](CCCCN)C(=O)N[C@@H](CCC(N)=O)C(=O)N[C@H](C(N)=O)[C@@H](C)O)[C@@H](C)O (H-A[X1]TKQT-NH2),Kd,"protein: WD REPEAT-CONTAINING PROTEIN 5, WDR5, PDB entry 4a7j",0.1 µM (active)
C[C@H](N)C(=O)N[C@@H](CCCNC(N)N)C(=O)N[C@H](C(=O)N[C@@H](CCCCN)C(=O)N[C@@H](C)C(=O)N[C@@H](C)C(=O)O)[C@@H](C)O[P+](O)(O)O (H-A[Orn(CH(NH2)2)][Thr(P(OH)3+)]KAA-OH),Kd,"protein: Baculoviral IAP repeat-containing protein 5, human Survivin, PDB entry 3ued",29.6 µM (active)
C[C@H](N)C(=O)N[C@@H](CCCNC(N)N)C(=O)N[C@H](C(=O)N[C@@H](CCCCN)C(=O)N[C@@H](CCC(N)=O)C(=O)NCC(=O)O)[C@@H](C)O (H-A[Orn(CH(NH2)2)]TKQG-OH),Kd,"protein: WD-repeat protein 5(WDR523), PDB entry 2h9m",35 µM (active)
CC[C@H](NC(=O)[C@@H](NC(=O)[C@H](CCCNC(N)N)NC(=O)[C@H](C)N)[C@@H](C)O)C(=O)N[C@@H](CCC(N)=O)C(=O)O (H-A[Orn(CH(NH2)2)]T[Abu]Q-OH),Kd,"protein: WD-repeat protein 5(WDR5), PDB entry 2h13",4.5 µM (active)
same,Kd,"protein: WD-repeat protein 5(WDR523), PDB entry 2h9n",115 µM (active)
CCC[C@H](NC(=O)[C@@H](NC(=O)[C@@H](NC(=O)[C@H](CC(N)=O)NC(=O)[C@@H]1CCCN1C(=O)[C@H](CC(C)C)NC(=O)[C@H](CO[P+](O)(O)O)NC(=O)[C@@H]1CCCN1C(=O)[C@@H](N)CO)[C@@H](C)CC)[C@@H](C)O)C(=O)O,Kd,"protein: 14-3-3 protein gamma, PDB entry 3uzd",9 µM (active)
CC(C)C[C@H](NC(=O)[C@H](CCC(=O)O)NC(=O)[C@@H]1CCCN1C(=O)[C@H](CCC(=O)O)NC(=O)[C@H](Cc1ccc(O[P+](O)(O)O)cc1)NC(=O)[C@@H]1CCCN1C(=O)[C@H](CC(N)=O)NC(=O)[C@H](Cc1ccccc1)NC(=O)[C@@H](N)CO)C(=O)O (H-SFNP[X1]EPEL-OH),Kd,"protein: E3 ubiquitin-protein ligase CBL, PDB entry 3buw",1.49 µM (active)
H-STNPFL-OH,Kd,"protein: epidermal growth factor receptor substrate 15(EH2 of Eps15), PDB entry 1ff1",12 µM (active)
CC(C)C[C@H](NC(=O)[C@H](Cc1ccccc1)NC(=O)[C@@H](N)CO)C(=O)N[C@@H](CCC(N)=O)C(=O)N[C@@H](CCCNC(N)N)C(=O)N[C@@H](Cc1ccc(O[P+](O)(O)O)cc1)C(=O)N[C@@H](CO)C(=O)N[C@@H](CO)C(=O)N[C@@H](CC(=O)O)C(=O)N1CCC[C@H]1C(=O)N[C@H](C(=O)O)[C@@H](C)O (H-SFLQ[Orn(CH(NH2)2)][X1]SSDPT-OH),Kd,"protein: E3 ubiquitin-protein ligase CBL, PDB entry 3buo",0.88 µM (active)
NCC(=O)NC1CCN(Cc2c[nH]c3ccccc23)CC1,Kd,"protein: H-RasWT:Soscat:H-RasY64A:GppNHp complex, PDB entry 4nyj",322 µM (active)
N[C@@H](Cc1c[nH]c2ccccc12)C(=O)NC1CCN(Cc2c[nH]c3ccccc23)CC1,Kd,"protein: H-RasWT:Soscat:H-RasY64A:GppNHp complex, PDB entry 4nym",279 µM (active)
